# MLLE-PAM2 inh: blocks PAM2 peptide binding to the PABP1 MLLE domain; P11940; GST-MLLE / FITC-PAM2 fluorescence polarization; inhibition, % at 20 µM; 360,000 compounds, 0.36% hits; in the data active = inhibition above about 35%, passing the limit was not always enough
# PABP FP inh: PABP-poly(A) binding inhibition; P11940; PABP-poly(A) RNA binding, fluorescence polarization; inhibition, % at 35 µM; 290,000 compounds, 1% hits; AID 2014;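 note: calls also rest on retests at 20 µM and on dose response follow-up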
# eIF4H inh: inhibitors of RNA binding by human eIF4H. Q15056. eIF4H fluorescence polarization binding assay. inhibition, % at 35 µM. 290,000 compounds, 0.94% hits. AID 2012;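 note: calls also rest on retests at 20 µM and on dose response follow-up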
# PfM18AAP inh-1: PfM18AAP enzyme inhibition. recombinant PfM18AAP, H-Glu-NHMec fluorogenic cleavage. AID 1822. inhibition, % at 7.35 µM. 290,000 compounds, 1.2% hits;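 active = inhibition above the campaign mean inhibition over all tested compounds plus 3 SD, cut at about 28% in these data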
# PERK inh: inhibitors of human PERK kinase; inhibition, % at 5.6 µM; 220,000 compounds, 0.17% hits; Q9NZJ5; CHO PERK-DD fusion, SEAP luminescence translation reporter;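 active = inhibition above the mean inhibition of all tested compounds plus 3 SD, set separately per screening campaign, cut at about 2.9% in these data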;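 note: PERK kinase domain activated by AP20187 dimerizer at 100 nM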
# Target sequence (Q9NZJ5 whole entry, looked up, the tested form may be a part): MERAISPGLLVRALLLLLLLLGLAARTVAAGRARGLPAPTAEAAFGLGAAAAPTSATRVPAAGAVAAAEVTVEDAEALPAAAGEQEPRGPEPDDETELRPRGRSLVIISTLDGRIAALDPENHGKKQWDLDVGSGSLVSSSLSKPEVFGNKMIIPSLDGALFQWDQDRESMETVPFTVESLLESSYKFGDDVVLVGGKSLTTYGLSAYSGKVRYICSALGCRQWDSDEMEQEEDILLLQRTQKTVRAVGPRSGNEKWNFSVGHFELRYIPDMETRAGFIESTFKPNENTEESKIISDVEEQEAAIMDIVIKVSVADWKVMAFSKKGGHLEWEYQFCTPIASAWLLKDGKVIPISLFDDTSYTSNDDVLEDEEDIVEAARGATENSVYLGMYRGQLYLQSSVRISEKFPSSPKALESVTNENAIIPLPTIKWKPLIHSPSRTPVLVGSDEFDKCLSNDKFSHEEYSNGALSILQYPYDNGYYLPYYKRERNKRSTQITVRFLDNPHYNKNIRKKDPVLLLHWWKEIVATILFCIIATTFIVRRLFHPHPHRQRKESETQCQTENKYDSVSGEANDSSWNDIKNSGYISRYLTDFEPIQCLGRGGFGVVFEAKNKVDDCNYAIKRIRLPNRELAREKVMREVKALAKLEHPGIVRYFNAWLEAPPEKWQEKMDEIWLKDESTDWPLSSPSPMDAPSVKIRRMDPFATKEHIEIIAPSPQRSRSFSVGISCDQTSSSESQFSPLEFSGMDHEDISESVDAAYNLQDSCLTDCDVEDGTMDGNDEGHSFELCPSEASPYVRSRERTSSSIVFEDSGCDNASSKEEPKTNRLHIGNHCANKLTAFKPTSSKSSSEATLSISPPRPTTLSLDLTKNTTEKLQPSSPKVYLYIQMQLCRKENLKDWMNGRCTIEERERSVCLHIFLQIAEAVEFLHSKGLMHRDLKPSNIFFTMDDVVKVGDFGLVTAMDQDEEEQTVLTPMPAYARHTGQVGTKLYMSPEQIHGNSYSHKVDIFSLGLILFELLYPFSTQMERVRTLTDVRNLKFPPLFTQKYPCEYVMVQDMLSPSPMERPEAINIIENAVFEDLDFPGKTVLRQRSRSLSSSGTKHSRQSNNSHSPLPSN
# eIF4E-4G inh: eIF4E/eIF4G interaction inhibition in translation initiation | AID 782 | 220,000 compounds, 0.37% hits | P63073+Q04637 | TR-FRET eIF4E-eIF4GI(517-606) binding, 2 h | inhibition, % at 21.7 µM;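 active = inhibition above about 30%, limit read from the data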
# PfM18AAP inh-2: PfM18AAP inhibition, confirmation | shares compounds with PfM18AAP inh-1 | recombinant PfM18AAP, H-Glu-NHMec fluorogenic cleavage | 2,400 compounds, 28% hits | inhibition, % at 7.35 µM;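 active = mean inhibition over replicate wells above the hit cutoff set for the earlier primary screen, cut at about 29% in these data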
# CTSL1 confirm: Cathepsin L (human) inhibition, confirmation; shares compounds with PfM18AAP inh-1; purified cathepsin L1, Z-Leu-Arg-MCA fluorescence; inhibition, % at 5.96 µM; 2,400 tested, under 10 active; AID 2178;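 active = average inhibition across replicates above the hit cutoff set in the earlier primary screen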
# Numbers stand for hits; . = inactive; ? = inconclusive; / = no result given. Rows were chosen to be rich in hits. Some 2.4% of all compounds tested hit in one or more screens of this group. Unless noted, the rule behind the calls is not given here.
SMILES,MLLE-PAM2 inh,PABP FP inh,eIF4H inh,PfM18AAP inh-1,PERK inh,eIF4E-4G inh,PfM18AAP inh-2,CTSL1 confirm
O=C(CSc1nc2[nH]ncc2c(=O)[nH]1)N1CCCCC1,.,.,.,33.7,.,.,.,.
CCC1(c2ccccc2)NC(=O)N(CC(=O)Nc2cc(S(=O)(=O)N3CCCCCC3)ccc2OC)C1=O (centres undefined),.,/,/,/,/,/,/,/
Cc1nn(C)c(Sc2ccccc2N)c1[N+](=O)[O-],.,.,.,39,.,.,.,.
CC(C)=CC(=O)N1CCC(Oc2cccc(C(=O)NCc3ccccn3)c2)CC1,.,/,/,/,/,/,/,/
OCCCNC(=S)Nc1ccc2nc(-c3ccccn3)c(-c3ccccn3)nc2c1,.,.,.,.,.,.,/,/
COC/C=C/C1=CC2=CC(=O)C(C)(OC(=O)c3cnc4ccccc4n3)C(=O)C2=CN1C1CCCCC1 (centres undefined),/,.,.,.,/,/,/,/
O=C(c1cnn(C(=O)COc2ccccc2F)c1)c1cc(F)ccc1O,.,.,.,43,.,.,.,.
Cn1ccc(C(=O)NC(=S)Nc2ccc([N+](=O)[O-])cc2O)n1,.,.,.,34,/,/,41,.
COc1cc(/C=C/C(=O)CC(=O)/C=C/c2ccc(O)c(OC)c2)ccc1O,.,.,.,35,.,.,.,.
O=C1/C(=C\c2ccc(O)c(O)c2)C(c2ccccc2)=NN1c1ccccc1,.,40.7,.,49.0,.,.,35.8,.
O=C(OCCN1C(=O)c2cccc3c(N4CCOCC4)ccc(c23)C1=O)c1ccc(Cl)cc1,.,.,?,.,.,.,/,/
CN(C)c1cccc(C(=O)n2cc(C(=O)c3cc(F)ccc3O)cn2)c1,.,.,.,53,.,.,.,.
CCCCn1nc2cc(C(=O)NCc3ccccc3)ccc2c1OCC,.,.,.,.,.,.,/,/
COc1cc(/C=N/Nc2ccc(C(=O)O)cc2)ccc1O,.,.,.,50,.,.,.,.
Cc1cccc(NC(=O)C2CCN(C(=O)[C@@H]3Cc4ccccc4CN3)CC2)c1,.,.,.,.,/,/,/,/
Oc1ccccc1N=Cc1c(O)ccc2oc3c(c12)CCCC3,.,?,?,39,.,.,.,.
CCOC(=O)c1c(C)n(-c2ccc(C)cc2)c2c(C(C(C)=O)C(=O)O)c(Br)c(O)c(O)c12 (centres undefined),.,.,.,65,.,.,37,.
COc1ccc(NS(=O)(=O)c2ccc3c(c2)N(C(C)=O)CC(C)S3)c(OC)c1 (centres undefined),.,.,.,.,/,/,/,/
Nc1nncn1C(=O)CCCN1C(=O)c2ccccc2C1=O,.,.,.,44,.,.,47,.
S=c1[nH]nc(Cc2cccc3ccccc23)n1-c1ccccc1,.,.,.,.,.,.,/,/
CCOC(=O)C1=C(C)NC(=S)NC1c1ccco1 (centres undefined),.,.,.,35.1,.,.,.,.
NC(=O)c1c(NC(=S)Nc2ccc(F)cc2)sc2c1CCCC2,.,.,.,35,.,.,.,.
O=C(NNc1nc2cc3c(cc2s1)OCO3)c1cccc(F)c1,.,.,.,.,.,.,/,/
CSc1ccc(C(=S)N2CCN(C(c3ccccc3)c3ccccc3)CC2)cc1,.,.,.,41,.,.,.,.
C/C(=C\C(=O)c1ccccc1)NNc1nc2ccccc2s1,.,.,.,.,.,.,/,/
SMILES,MLLE-PAM2 inh,PABP FP inh,eIF4H inh,PfM18AAP inh-1,PERK inh,eIF4E-4G inh,PfM18AAP inh-2,CTSL1 confirm
C[C@@H]1CCC2[C@](C)(CO)[C@@H](O)CC[C@]2(C)[C@@]12CCC(CO)(CCO)O2 (some centres undefined),.,.,.,.,/,/,/,/
CCN1CCN(C(=S)c2ccc(Br)cc2)CC1,.,.,.,39.9,.,.,.,.
O=[N+]([O-])c1cc(C=Nc2cccc3c(O)cccc23)ccc1Cl,/,?,?,39.3,/,/,.,.
O=C(CCCC(=O)OCC(Cl)=C(Cl)Cl)Nc1ccc(F)cc1,.,.,.,.,.,.,/,/
Cc1cc(=O)oc2cc(OCc3ccc(C(=O)OCC(=O)N(C)C4CCS(=O)(=O)C4)cc3)ccc12 (centres undefined),.,.,.,.,.,.,/,/
CCNc1ccc2noc3c2c1C(=O)c1ccccc1-3,.,.,?,.,.,.,/,/
O=C(Oc1ccccc1O)c1cccc2ccccc12,.,.,.,61.3,.,.,.,.
CCOC(=O)C1=C(c2ccccc2)NC(=O)NC1c1cc(Cl)c(O)c(OC)c1 (centres undefined),.,.,.,.,.,.,/,/
